# From the supplement of paper PMC11219838
# Values without a mark were called inactive.
# Experiments:
# Settings in all cases: 60 µM; 5 days; temperature: 20 °C
# Meloidogyne hapla J2 = experiment: proportion of mobile M. hapla J2 relative to DMSO control (fraction of DMSO control); higher = more viable, less nematicidal, active = 0.7 or less
# Outline: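 Sealed 96-well plates, each well holding around 25 M. hapla J2 in distilled water with compound pinned to 60 µM final (0.6% v/v DMSO), were shaken at 200 rpm for 5 days at 20 °C. Then 2 µL of 1 M NaOH was added to each well. Microscope-scored mobility was normalised to the mean of DMSO-only wells from the same plate. Eight such wells were on each plate, and the two biological replicates were averaged.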
# [1] = test system: Caenorhabditis elegans dauer (daf-2(e1370)); experiment: proportion of mobile C. elegans dauer larvae relative to DMSO control (fraction of DMSO control); higher = more viable, less nematicidal, active = 0.63 or less; extreme values may be limits of the assay
# Outline: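 Compound was added by pinning to 60 µM final, giving 0.6% v/v DMSO, in 96-well plates containing about 20 C. elegans dauers per well in liquid NGM. These dauers came from synchronized larvae held on MYOB plates with E. coli OP50 for 48 h at 25 °C. Plates were sealed and shaken at 200 rpm at 20 °C for 5 days. Under a dissection microscope, the proportion of mobile worms was scored relative to DMSO wells, and two biological replicates were averaged.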
# Ditylenchus dipsaci = experiment: proportion of mobile D. dipsaci (mixed stage) relative to DMSO control (fraction of DMSO control); higher = more viable, less nematicidal, active = 0.86 or less; extreme values may be limits of the assay
# Outline: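 Mobility, expressed relative to DMSO controls, is the mean of two biological replicates. The test organisms were D. dipsaci grown on pea plants in Gamborg B-5 agar and extracted into water by filter funnel, with about 20 added per well of a 96-well plate in distilled water. Compound was pinned to 60 µM final (0.6% v/v DMSO), plates were sealed and shaken at 200 rpm for 5 days at 20 °C, and mobile worms were scored under a microscope once 2 µL 1 M NaOH had been added.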
Structure (SMILES),proportion of mobile M. hapla J2 (Meloidogyne hapla J2),proportion of mobile C. elegans dauer larvae [1],proportion of mobile D. dipsaci (Ditylenchus dipsaci)
N#Cc1ccc(CSc2nnc(-c3ccco3)o2)cc1,0.607 (active),1,1
Clc1ccc(-c2nc(-c3ccccc3Br)no2)cc1,0.984,1,1
COc1cccc(-c2nc(-c3ccc(F)cc3)no2)c1,0.862,1,1
Brc1ccc(OCc2nc(-c3cccnc3)no2)cc1,0.955,1,1
CCOc1ccccc1-c1nnc(SCc2ccc(C(=O)OC)o2)o1,0.904,1,1
CCCCC(=O)Nc1ccccc1-c1nc(-c2cccnc2)no1,1.01,1,1
COc1nc(-c2ccccc2)ccc1-c1noc(-c2ccccc2Cl)n1,0.989,1,1
Fc1ccc(-c2noc(COc3ccccc3Cl)n2)cc1,1.03,1,1
Cc1ccc(OCc2nc(-c3ccncc3)no2)c(Br)c1,0.993,1,1
Cc1ccc(OCc2nc(-c3ccccc3)no2)c(Br)c1,1.01,1,1
Brc1ccc(-c2noc(-c3ccco3)n2)cc1,1.01,0 (active),0.875
CCc1nc(-c2ccc(-c3ccccc3)nc2OC)no1,0.99,1,1
O=C(Nc1ccccc1-c1nc(-c2cccnc2)no1)c1ccccc1Cl,0.983,1,1
CCCc1nnc(SCc2nnc(-c3ccccc3)o2)o1,1.03,1,1
Cc1ccc(-c2nc(-c3ccccc3Cl)no2)cc1,0.998,1,1
c1ccc2c(-c3nc(-c4ccncc4)no3)cccc2c1,0.917,1,1
Cc1ccc(OCc2nc(-c3ccc(Cl)cc3)no2)cc1,0.901,1,1
CCCc1nnc(CSc2nnc(-c3ccc(Cl)cc3)o2)o1,0.983,1,0.812 (active)
CCCc1ccc(-c2nc(-c3cccnc3)no2)cc1,1.08,0.926,0.562 (active)
COc1ccc(-c2noc(COc3ccc(Br)cc3)n2)cc1,1,1,1
Clc1cccc(-c2nc(-c3ccncc3)no2)c1,0.634 (active),1,1
COc1ccccc1CC(=O)Nc1ccc(-c2noc(-c3ccc(Cl)cc3)n2)cc1,0.938,1,1
CCCC(=O)Nc1ccccc1-c1nc(-c2cccnc2)no1,1.04,1,1
Clc1ccc(-c2nnc(SCc3ccccc3)o2)c(Cl)c1,0.957,1,1
Brc1ccc(-c2noc(-c3cccs3)n2)o1,0.7 (active),0.5 (active),1

Structure (SMILES),proportion of mobile M. hapla J2 (Meloidogyne hapla J2),proportion of mobile C. elegans dauer larvae [1],proportion of mobile D. dipsaci (Ditylenchus dipsaci)
Cc1ccc(CSc2nnc(-c3cccc(Br)c3)o2)c(C)c1,1.02,1,1
CCCOc1ccc(-c2nc(-c3cccnc3)no2)cc1,0.945,1,1
O=C(CSc1nnc(-c2ccccc2)o1)Nc1ccc(F)cc1F,1.03,1,1
COc1nc(-c2ccccc2)ccc1-c1noc(-c2ccco2)n1,0.685 (active),1,1
COc1ccccc1-c1noc(-c2ccc(C(C)(C)C)cc2)n1,1.03,1,1
Cc1ccc(-c2nnc(SCC(=O)NCCc3ccccc3)o2)cc1,1.01,1,1
CC(C)C(=O)Nc1ccccc1-c1nc(-c2ccncc2)no1,0.987,1,1
CC(C)(C)c1ccc(-c2nnc(SCc3cccc(C#N)c3)o2)cc1,1.05,1,1
Cc1ccccc1CSc1nnc(-c2ccccc2)o1,1.02,1,1
CC(C)(C)C(=O)CSc1nnc(-c2ccc(Cl)cc2Cl)o1,0.873,1,1
Cc1cccc(-c2noc(-c3cc(Cl)ccc3Cl)n2)c1,1.08,1,1
COc1ccccc1NC(=O)c1ccccc1-c1nc(-c2ccc(Cl)cc2)no1,0.78,1,1
Cc1cc(OC(C)c2nc(-c3ccccn3)no2)ccc1Cl (configuration not stated),1.03,1,1
Cc1ccc(CSc2nnc(-c3ccco3)o2)cc1,0.628 (active),0.167 (active),1
CCCCC(=O)Nc1ccccc1-c1nc(-c2ccncc2)no1,1.06,1,1
COc1nc(C)ccc1-c1noc(-c2ccc(C(C)(C)C)cc2)n1,0.926,1,1
CC(C)(Oc1ccc(Cl)cc1)c1nc(-c2ccncc2)no1,0.91,1,1
Cc1ccccc1-c1nc(-c2cccc(NC(=O)c3cccs3)c2)no1,0.959,1,1
CCCOc1ccc(-c2ccc(-c3nc(-c4cccnc4)no3)cc2)cc1,1.02,1,1
CCn1c(SCc2nc(-c3cccs3)no2)nnc1-c1ccco1,0.813,1,1
Cc1ccc(OCc2nc(-c3ccccn3)no2)cc1C,1.01,1,1
O=C(CSc1nnc(-c2ccco2)o1)Nc1ccc(Br)cn1,0.756,1,1
O=C(CSc1nnc(-c2ccncc2)o1)Nc1cc(Cl)cc(Cl)c1,0.948,1,0.955
COc1cccc(-c2nnc(SCc3ccccc3)o2)c1,0.985,1,1
CC(=O)Nc1ccc(-c2nnc(SCc3ccccc3)o2)cc1,0.954,1,1

Structure (SMILES),proportion of mobile M. hapla J2 (Meloidogyne hapla J2),proportion of mobile C. elegans dauer larvae [1],proportion of mobile D. dipsaci (Ditylenchus dipsaci)
COc1nc(C)ccc1-c1noc(-c2ccccc2C)n1,0.668 (active),1,1
COc1cccc(-c2noc(-c3ccc(C)cc3)n2)c1,0.948,0 (active),1
O=C(c1ccccc1-c1nc(-c2ccc(F)cc2)no1)N1CCCC1,1.06,1,1
Cc1cc(OCc2nc(-c3ccccn3)no2)cc(C)c1Cl,1.05,1,1
Fc1ccc(OCc2nc(-c3ccc(Cl)cc3)no2)cc1,1.1,1,1
CC(C)(C)C(=O)Nc1ccccc1-c1nc(-c2ccncc2)no1,1,1,1
CCOc1ccccc1-c1nc(-c2ccc(NC(=O)c3ccncc3)cc2)no1,0.977,1,1
COc1cccc(-c2noc(COc3cc(C)ccc3C)n2)c1,0.873,1,1
CCCC(=O)Nc1ccccc1-c1nc(-c2ccccn2)no1,0.965,1,1
Cc1ccc(-c2noc(COc3ccc(Cl)cc3)n2)cc1,1.02,1,1
CC(C)C(=O)Nc1ccccc1-c1nc(-c2ccccn2)no1,0.995,1,1
CC1CC(C)CN(C(=O)CSc2nnc(-c3cccc(Cl)c3)o2)C1 (configuration not stated),1.04,1,1
Clc1ccc(SCc2nc(-c3cccnc3)no2)cc1,0.938,0.156 (active),1
Cc1cccc(-c2nc(-c3ccc4c(c3)OCO4)no2)c1,1.01,1,1
Fc1ccc(-c2noc(-c3ccc(Cl)cc3)n2)cc1,1.03,1,1
COc1cccc(NC(=O)CSc2nnc(-c3ccc(Br)cc3)o2)c1,0.966,1,1
Brc1ccc(-c2noc(-c3ccc4c(c3)OCO4)n2)cc1,1.03,1,1
Cc1cccc(-c2nnc(SCC(=O)NC(C)c3ccccc3)o2)c1 (configuration not stated),0.89,1,1
Cc1cccc(-c2nc(-c3ccc(Br)cc3)no2)c1,1.01,1,1
CC(C)CCC(=O)Nc1ccccc1-c1nc(-c2ccncc2)no1,0.977,1,1
Cc1ccc(CSc2nnc(-c3ccco3)o2)c(C)c1,0.687 (active),1,1
Cc1ccc(-c2noc(-c3ccc(Cl)cc3)n2)cc1,1.03,1,1
CCOc1ccccc1-c1nnc(SCC(=O)Nc2nc(C)cs2)o1,0.993,1,1
Cc1ccc(-c2noc(COc3ccc(Br)cc3)n2)cc1,1,1,1
